TrxR1 inh – qHTS Assay for Inhibitors of Mammalian Selenoprotein Thioredoxin Reductase 1 (TrxR1): qHTS | Thioredoxin reductase 1, cytoplasmic (Rattus norvegicus), O89049 | recombinant rTrxR1, NADPH fluorescence consumption, selenite substrate | Potency, µM (doses to about 114 µM), for inactives: at the top dose activity change, negative = inhibition, usual class: inhibitors | 390,000 tested, 1% active | AID 588453, 2011; note: potency is the fitted concentration of half-maximal effect; nearly all actives have a fitted effect of over 65% in size
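Rat TrxR1 (90 nM in the dispensed reagent) was pre-reduced with 400 uM NADPH for 5 min at room temperature, then incubated with compound for 15 min. After 400 uM selenite was added, NADPH fluorescence (Ex 340/Em 450 nm) was followed for 8 min.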
Six1-Eya2 blk – qHTS Assay for Inhibitors of the Six1/Eya2 Interaction. Homeobox protein SIX1 (Homo sapiens) + Protein phosphatase EYA2 (Homo sapiens), …. AlphaScreen GST-Six1/His-Eya2 binding, biochemical; active compounds read low. activity change, % (concentration not given with the values). 360,000 tested, 0.56% active. AID 651725, 2012; in the data active = activity change below about -65%; inconclusive = mostly about -30% to -63%
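AlphaScreen with GST-Six1 and His-Eya2 (5X mix: 250 nM and 500 nM), glutathione donor and nickel acceptor beads; buffer 50 mM Tris pH 8.0, 300 mM NaCl, 1 mM TCEP; 1 h at 37 C in the dark.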
Eya2 phos inh – qHTS Assay for Inhibitors of the Phosphatase Activity of Eya2; Protein phosphatase EYA2 (Homo sapiens), O00167; recombinant Eya2, OMFP fluorescence dephosphorylation (OMFP is methylfluorescein phosphate); Potency, µM (doses to about 76.9 µM), for the others: top-dose activity, negative = inhibition, most hits filed as inhibitors; 330,000 tested, 0.006% active; note: potency is the fitted concentration of half-maximal effect
Target sequence (O00167 whole entry, looked up): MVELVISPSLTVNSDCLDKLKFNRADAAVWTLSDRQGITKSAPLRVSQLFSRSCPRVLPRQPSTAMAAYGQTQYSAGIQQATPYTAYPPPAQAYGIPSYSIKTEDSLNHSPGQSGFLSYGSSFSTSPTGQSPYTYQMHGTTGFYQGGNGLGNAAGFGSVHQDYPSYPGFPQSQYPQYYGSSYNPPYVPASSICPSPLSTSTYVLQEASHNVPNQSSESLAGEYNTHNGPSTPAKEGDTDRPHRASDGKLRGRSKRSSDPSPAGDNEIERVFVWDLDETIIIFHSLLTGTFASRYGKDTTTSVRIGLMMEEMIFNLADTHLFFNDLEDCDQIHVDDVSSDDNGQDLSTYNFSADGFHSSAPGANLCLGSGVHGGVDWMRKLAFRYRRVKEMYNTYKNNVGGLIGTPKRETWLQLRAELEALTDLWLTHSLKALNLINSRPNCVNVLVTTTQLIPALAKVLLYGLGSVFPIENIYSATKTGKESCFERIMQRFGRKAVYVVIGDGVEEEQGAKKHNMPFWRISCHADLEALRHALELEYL
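Eya2 protein (added as 0.2 uM solution) was preincubated with compound for 10 min at ambient temperature in 50 mM HEPES pH 7.5, 50 mM NaCl, 5 uM MgCl2, 0.05% BSA, 1 mM DTT. OMFP (added at 50 uM) then reacted 10 min; fluorescence read at 485/525 nm.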
CtBP-E1A blk – qHTS Assay for Inhibitors of the CtBP/E1A Interaction. CtBP / adenovirus E1A interaction (AlphaScreen). 340,000 tested, 0.49% active. AlphaScreen GST-E1A/His-CtBP binding, 1536-well; active compounds read low. activity change, % (test concentration not listed); in the data active = activity change below about -65%; inconclusive = mostly about -30% to -63%
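In 5 uL wells, 23 nL compound meets equimolar GST-E1A and His-CtBP (5X stock 125 nM each) for 2 h, 37 °C. Beads (5X, 50 ug/mL) then 1 h, 37 °C, dark.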
TrxR1 substrate – qHTS Assay for Substrates of Mammalian Selenoprotein Thioredoxin Reductase 1 (TrxR1): qHTS; 390,000 tested, 0.01% active; AID 588456, 2011; Potency, µM (top dose mostly 114 µM), for inactives: at the highest dose activity change, negative = substrate turnover; purified TrxR1 substrate turnover, NADPH consumption readout; Thioredoxin reductase 1, cytoplasmic (Rattus norvegicus), O89049; note: potency is the fitted concentration of half-maximal effect; nearly all actives have a fitted effect of over 50% in size
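Rat TrxR1, dispensed at 90 nM, was prereduced with 400 uM NADPH (final) for 5 min at ~22 deg C, then incubated with compound 15 min before 400 uM selenite. A first-read NADPH fluorescence drop versus no-compound background flagged substrates.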
GALK inh – qHTS Assay for Inhibitors of Human Galactokinase (GALK). P51570. Purified GALK, Kinase-Glo residual ATP luminescence. Potency, µM (series often up to 57.5 µM), for inactives: at the highest dose activity change, negative = inhibition, usual class: inhibitors. 270,000 tested, 0.007% active. AID 1868, 2009; note: potency is the fitted concentration of half-maximal effect
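Human GALK (5 nM) with 35 uM ATP and 100 uM galactose in 20 mM HEPES pH 8.0, 5 mM MgCl2, 60 mM NaCl, 1 mM DTT, 0.01% BSA. After 1 h at room temperature, leftover ATP was read by Kinase-Glo Plus luminescence.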
Active calls of the source: *; ? = inconclusive; . = no result given; [ ] = another dose, or the depositor's remark. Rows were chosen to be rich in hits. Some 1.5% of all compounds tested hit in one or more screens of this group. Unless noted, calls come from the whole dose curve; as a rule, active = well fitted curve in the direction sought with a large enough effect; inconclusive = small, poorly fitted or top-dose-only effect, or another doubt; inactive = no such curve, though single readings can be large; an effect the other way counts as inactive or inconclusive. % is set by controls: 0 for no effect and ±100 for the full control effect.

SMILES	TrxR1 inh	Six1-Eya2 blk	Eya2 phos inh	CtBP-E1A blk	TrxR1 substrate	GALK inh
Nc1c(Cl)ncnc1N/N=C/c1ccccn1	?	-87*	-5%	-86*	-15%	5%
CC(C)N1C(=O)CC(Nc2cccc3cccc(N)c23)C1=O (stereo not given)	-54%	-2	-7%	-1	-2%[57.1 µM]	7%
CCOC(=O)C(C)CC(C)C(=O)N1CCOCCOCCN(C(=O)C(C)CC(C)C(=O)OCC)CCOCC1 (stereo not given)	9%	2	-10%	0	7%	1%
Cc1ccc(S(=O)(=O)N2CCN(c3nc(-n4ccnn4)nc4ccccc34)CC2)cc1	0%	.	.	.	5%	.
Cc1cc(NS(=O)(=O)c2ccc(NC(=S)NC(=O)c3ccc(Br)cc3)cc2)no1	45µM*	0	4%	-3	6%	0%
CCc1noc(-c2ccc(N(C)Cc3ccc(OC)cc3)c([N+](=O)[O-])c2)n1	12%	.	.	.	-4%	.
COC(=O)N/N=C/c1cc([N+](=O)[O-])cc(Br)c1O	0%[57.1 µM]	-8	-6%	9	-8%[57.1 µM]	1%
COC(=O)c1cc2sc(C)cc2n1CC(=O)Nc1cccc(SC)c1	19%	.	.	.	1%	.
O=[N+]([O-])c1ccc(O)c(-c2nn[nH]n2)c1	2%[57.1 µM]	-92*	7%	-94*	2%[57.1 µM]	0%
O=c1c(CN2CCN(Cc3ccccc3)CC2)coc2ccc(Cl)cc12	22µM*	0	-3%	-3	13%	2%
NC(=S)NN=Cc1nccc2c(C(F)(F)F)cccc12	.	-75*	.	-72*	.	.
COc1ccc(S(=O)(=O)N2CCCN(CCC(=O)Nc3cccc(C(F)(F)F)c3)CC2)cc1	-8%	4	-12%	0	-7%	-2%
CCn1c(=NC(=O)c2ccc(S(=O)(=O)N3CCCCC3)cc2)sc2cccc(OC)c21	33%	.	.	.	17%	.
Cc1ccc(/C=C/C(=O)c2ccccc(=O)c2O)c(C)c1	-67%	-11	-1%	3	1%[57.1 µM]	.
Nc1nc(-c2ccccc2)c(N=Nc2ccccc2Cl)s1	-22%	-76*	-23%	-67*	-18%	2%
CCOC(=O)c1c(C)[nH]c(CCC(=O)NCc2ccccc2C)c1C	8%[57.1 µM]	.	.	.	-5%[57.1 µM]	.
COC(=O)Cc1cc(=O)n(-c2nc3ccccc3[nH]2)[nH]1	24%	-92*	-4%	-86*	9%	1%
CC(C)OC(=O)C(C(=O)C(F)(F)F)c1cc(NS(=O)(=O)c2ccc3ccccc3c2)c2ccccc2c1O (stereo not given)	?	?	-7%	-68*	-13%	?
O=C(Nc1cc([N+](=O)[O-])ccc1O)c1ccc2c(c1)C(=O)N(Cc1ccco1)C2=O	79µM*	?	-2%	?	-14%	3%
Cc1ccnc(SCc2cc(=O)c(OC(=O)c3ccc(Br)o3)co2)n1	?	-1	-10%	6	-4%	-2%
COc1ccc2c(c1)CCc1c(C(=O)N3CCOCC3)noc1-2	20µM*	-1	-6%	-3	-2%	1%
Cc1cccc(N2CCN(C(=O)CCn3c(=O)c4cccn4c4cccnc43)CC2)c1C	12%	.	.	.	1%	.
COc1ccccc1-c1nnc(SCC(=O)c2ccc(F)cc2)n1-c1ccccc1	5%	.	.	.	2%	.
COc1ccc(-c2cn3cccnc3n2)cc1NC(=O)Nc1ccc(Cl)cc1	18%[57.1 µM]	.	.	.	12%[57.1 µM]	.
